A-T KAP1 phos = potential ataxia-telangiectasia treatments restoring KAP-1 phosphorylation; 320,000 tested, 0.19% active; F2112 A-T fibroblasts, KAP-1 phosphorylation AlphaLISA; neocarzinostatin DNA damage 30 min before lysis; AID 485349; Potency, µM (highest dose often 57.5 µM), without a hit: at the highest dose activation, most hits filed as activators; further: potency means the concentration at half of the fitted maximal effect; % of control where 0% means no effect; nearly all actives have a fitted effect of over 45% in size
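hTERT-immortalized A-T patient fibroblasts (F2112), 500 cells/well in OPTI-MEM, 1% FBS, got compounds for 60 min, then NCS for 30 min at 37C. Lysates were then assayed for phospho-KAP-1 by AlphaLISA (anti-pKAP1 donor, anti-KAP1 acceptor beads), 6 hr at 25C.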
PKM2 act = PKM2 (human) enzyme activation | P14618 | purified PKM2, Kinase-Glo ATP luminescence, activation; response scale: 0% is enzyme alone, no compound | Potency, µM (top dose mostly 57.5 µM), for the others: at the top dose activation, hits mostly activators | 260,000 tested, 0.34% active; further: potency means the concentration at half of the fitted maximal effect; on the % scale 0 is the no-effect control and ±100 the full control effect; nearly all actives have a fitted effect of over 55% in size
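Kinase-Glo luminescence reports ATP generated from ADP (0.1 mM) and PEP (0.5 mM) by purified hPK-M2 after 1 h at room temperature, pH 7.2 imidazole buffer; intermediate enzyme activity allows detecting inhibitors and activators.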
Pin1 inh = human Pin1 inhibition; Pin1 FP peptide displacement, HiFluor488, 10 min; Potency, µM (series often up to 115 µM), for the others: at the highest dose activity, negative = inhibition, usual class: inhibitors; 390,000 tested, 0.009% active; active means well fitted inhibition curve with a large enough effect in the polarisation, with a control signal flat, not every such curve was filed as active; inconclusive means small, poorly fitted or top-dose-only effect, or effect the other way, or a change in a side signal; inactive means no such curve, though single readings can be large or run the other way; the % refers to the polarisation; further: potency means the concentration at half of the fitted maximal effect; on the % scale 0 is the no-effect control and ±100 the full control effect
PTAP TSG101 blk = blocks PTAP/TSG101 interaction to inhibit HIV-1 budding; Q99816; Fluorescence polarization, FITC-PTAP peptide / Tsg101 binding; Potency, µM (series often up to 115 µM), without a hit: top-dose activity change, negative = inhibition, most hits filed as inhibitors; 340,000 tested, under 10 active; active means well fitted inhibition curve with a large enough effect in the main read-out, with a control signal flat, not every such curve was filed as active; inconclusive means small, poorly fitted or top-dose-only effect, or effect the other way, or a change in a side signal; inactive means no such curve, though single readings can be large or run the other way; further: potency means the concentration at half of the fitted maximal effect; % of control where 0% means no effect
Target sequence (Q99816 whole entry, looked up): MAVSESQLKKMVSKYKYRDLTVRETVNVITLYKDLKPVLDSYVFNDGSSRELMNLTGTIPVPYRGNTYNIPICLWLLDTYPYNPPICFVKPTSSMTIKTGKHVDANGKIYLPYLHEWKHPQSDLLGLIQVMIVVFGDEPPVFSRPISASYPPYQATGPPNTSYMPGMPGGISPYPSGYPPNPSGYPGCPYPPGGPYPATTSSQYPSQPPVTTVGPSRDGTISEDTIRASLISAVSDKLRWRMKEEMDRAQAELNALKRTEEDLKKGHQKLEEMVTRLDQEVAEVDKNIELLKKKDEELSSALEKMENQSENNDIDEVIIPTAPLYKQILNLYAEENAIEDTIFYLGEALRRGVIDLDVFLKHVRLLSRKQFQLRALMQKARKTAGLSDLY
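Fluorescence anisotropy tracks displacement of a FITC-tagged PTAP peptide (50 nM) from the Tsg101 binding domain (10 uM), following a 20 min room-temperature incubation at pH 7.5.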
HeLa viability = counter-screen for pyruvate kinase M2 activators: HeLa cytotoxicity; shares compounds with PKM2 act; HeLa viability, CellTiter-Glo ATP luminescence, 24 h; activity change, negative = cytotoxicity, % at 57.5 µM; 230 tested, under 10 active; further: % of control where 0% means no effect
The depositor's hits bear a star; ? = inconclusive; nt = no result given; [ ] = remark or other dose. Compounds with a hit are over-represented: about 0.39% of the library has one in this group of screens. Unless noted, the call rests on the fitted dose curve; in most records, active means well fitted curve in the direction sought with a large enough effect; inconclusive means small, poorly fitted or top-dose-only effect, or another doubt; inactive means no such curve, though single readings can be large; an effect the other way counts as inactive or inconclusive.

SMILES	A-T KAP1 phos	PKM2 act	Pin1 inh	PTAP TSG101 blk	HeLa viability
COc1cccc(C2c3c(ncn(-c4ccc(Br)cc4)c3=N)Oc3ccc4ccccc4c32)c1 (stereo not drawn)	nt	nt	64%	nt	nt
CC(=O)Nc1sc2c(c1-c1nccs1)CCNC2	nt	nt	25%	nt	nt
O=c1oc(-c2ccccc2NS(=O)(=O)c2ccccc2)nc2ccccc12	4%	3%	1%	-2%	nt
O=[N+]([O-])c1ccc(/C=C/C2=NN(c3ccccc3)C(c3ccco3)C2)o1 (stereo not drawn)	-9%	-6%	62%	0%	nt
O=C(Nc1cccc(N2C(=O)C=CC2=O)c1)c1cccs1	-6%	nt	nt	nt	nt
Cc1cc(C)n2ncc(C(=O)NCC(C)C)c2n1	nt	nt	-1%	nt	nt
NS(=O)(=O)c1ccc2c(c1)oc(=O)c1cc(S(N)(=O)=O)ccc12	-2%	0.35µM*	-4%	-5%	-19
NC(=O)CC(NC(=O)Cc1ccc(Cl)cc1)c1ccc(NCCc2ccccc2F)c([N+](=O)[O-])c1 (stereo not drawn)	0%	4µM*	23%	0%	-9
Fc1ccc(C2=NN(c3ccccc3)C(c3ccco3)C2)cc1 (stereo not drawn)	7%[11.5 µM]	-2%	7%	-2%	nt
COc1ccc(C2Nc3ccccc3C(=O)N2Cc2ccccc2)cc1Oc1ccc(NC(C)=O)cc1 (stereo not drawn)	nt	nt	13%	nt	nt
O=C(CNC(=O)c1ccccc1Cl)OC(C(=O)Nc1cc(C(F)(F)F)ccc1Cl)c1ccccc1 (stereo not drawn)	nt	nt	0%	nt	nt
C[C@@H]1CN(S(=O)(=O)c2c(F)cccc2F)CCN1S(=O)(=O)c1ccc2c(c1)OCCO2	1%	nt	12%	0%	?
COc1ccc(Br)cc1S(=O)(=O)N1CCN(S(=O)(=O)c2ccc3c(c2)OCCO3)CC1	nt	nt	14%	nt	nt
CC(=O)N1c2ccc(S(=O)(=O)Nc3ccc(C)c(C)c3)cc2CC1C (stereo not drawn)	nt	nt	9%	nt	nt
CCCCCCCn1ccc(=N)cc1	7%	-4%	-3%	-1%	nt
CN(C)c1cccc(S(=O)(=O)N2CCN(S(=O)(=O)c3ccc4c(c3)OCCO4)CC2)c1	nt	nt	-10%	nt	nt
O=S(=O)(NC1CCC(NS(=O)(=O)c2c(F)cccc2F)CC1)c1ccc2c(c1)OCCO2 (stereo not drawn)	15%	nt	3%	-2%	-12
COc1ccc(S(=O)(=O)N2CCN(S(=O)(=O)c3ccc(OC)cc3)CC2)cc1	14%	nt	1%	nt	-3
Cc1cc2[nH]c3c(=O)n(Cc4ccccc4F)ncc3c2s1	nt	nt	-3%	nt	-3
CCN(CC)c1ccc2c(C)c(Cl)c(=O)oc2c1	2%	13%	?	-14%	nt
O=c1[nH]c(Cn2nnc(-c3ccccc3)n2)nc2scc(-c3ccccc3)c12	-3%	14µM*	31%	-2%	-20
O=S(=O)(NCCCCNS(=O)(=O)c1c(F)cccc1F)c1ccc2c(c1)OCCO2	1%	nt	-7%	4%	4
CCn1c2cc(C)sc2c2cnn(Cc3ccccc3F)c(=O)c21	nt	nt	1%	nt	-22
COc1cc(F)c(S(=O)(=O)N2CCCN(S(=O)(=O)c3ccc(NC(C)=O)cc3)CC2)c(F)c1	nt	nt	-1%	nt	nt
COc1ccc(C(=O)N(Cc2cccs2)Cc2cccs2)c(O)c1	nt	nt	-6%	nt	nt

Screens: PubChem, National Center for Advancing Translational Sciences (NCATS)
